Where “and” joins values, the source holds several entries; their conditions need not be identical. Identical values can stand only once. The campaign covered roughly 1,300 compounds. About 1,000 (77%) were called active. Inconclusive results (about 7%) are left out. The call rests on the fitted dose curve; in most records, active means well fitted inhibition curve with a large enough effect; inconclusive means small, poorly fitted or top-dose-only effect; inactive means no such curve, though single readings can be large or run the other way. So high a share suggests a set chosen from earlier hits. This is one part of the list.
test: qHTS of small molecules that selectively kill Giardia lamblia: Hit Validation.;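 further: viability measured as ATP content by luminescence so killing lowers signal; trophozoites exposed to compounds for 48 h anaerobically at 37 °C; nearly all actives have a fitted effect of over 65% in size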; settings: Giardia lamblia trophozoite viability, dose-response; series mostly up to 38.3 µM; activity change, negative = killing: at the top concentration
Method in brief: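 Luminescence from cellular ATP indicates surviving trophozoites (100 cells/well) following 48 hrs anaerobic compound treatment at 37 deg C; signal develops 15-30 min at room temperature.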
On the % scale 0 is the no-effect control and ±100 the full control effect; potency means the concentration at half of the fitted maximal effect.

| Compound | activity change, negative = killing | Potency |
| --- | --- | --- |
| Cc1ccc(/C=C/C(=O)NCC2COc3ccccc3O2)o1 (stereo not given) | -42.4% (inactive) |  |
| Cc1cnc(N=Nc2ccccc2)[nH]1 |  | 9.18 µM (active) |
| NC(=O)c1ccsc1NC(=O)c1ccc(N2CCCC2=O)cc1 |  | 2.59 µM (active) |
| CN(C(=O)CN1CCN(c2ccc([N+](=O)[O-])cn2)CC1)c1ccccc1 |  | 4.1 µM (active) |
| O=[N+]([O-])c1cc(/C=N/Nc2nc(N3CCCCC3)nc(N3CCCCC3)n2)ccc1O |  | 6.5 µM (active) |
| O=C1c2ccccc2C(=O)C1c1ccc2ccccc2n1 |  | 1.16 µM (active) and 1.63 µM (active) |
| O=C(O)C1CCCN1S(=O)(=O)c1ccc(Br)cc1 (stereo not given) | 1.98% (inactive) |  |
| O=C(/C=C/c1ccc(O)c([N+](=O)[O-])c1)c1ccc2ccccc2c1 |  | 2.05 µM (active) |
| COc1ccc(OC)c2sc(N3CCN(C(=O)c4ccc([N+](=O)[O-])s4)CC3)nc12 |  | 2.59 µM (active) |
| Nc1ccc(/C=C/c2nccc3ccccc23)cc1 |  | 3.26 µM (active) |
| COc1ccccc1S(=O)(=O)Cc1ccc(C(=O)NCC(OC)OC)o1 | 11.7% (inactive) |  |
| CN(C)C(=O)C[n+]1ccc(C(N)=O)cc1 | -26.8% (inactive) |  |
| C(=C\c1nccc2ccccc12)/c1ccc(N2CCOCC2)cc1 |  | 2.31 µM (active) |
| Cc1ccc(OCC(=O)c2cc(C)n(C)c2C)c([N+](=O)[O-])n1 |  | 1.45 µM (active) |
| COc1cccc(/C=C/c2ccc3ccccc3[n+]2C)c1OC |  | 5.79 µM (active) |
| CN(C(=O)CSc1nc2ccc([N+](=O)[O-])cc2s1)C1CCS(=O)(=O)C1 (stereo not given) |  | 1.45 µM (active) |
| O=C1/C(=C/c2ccc(O)c([N+](=O)[O-])c2)SC(=S)N1Cc1ccccc1 |  | 1.45 µM (active) |
| Cc1cc(=O)oc2cc(O)c(N=Nc3ccccc3)cc12 |  | 1.03 µM (active) |
| Cc1nc2ccccn2c1C(=O)N/N=C/c1ccc([N+](=O)[O-])o1 |  | 1.83 µM (active) |
| C[C@H]1CN=C(N(C)C)N1CCC1CCCC1 | 2.7% (inactive) |  |
| CCCCC(=O)Nc1ncc([N+](=O)[O-])s1 |  | 0.23 µM (active) |
| COc1ccc(NS(=O)(=O)c2cc(NC(=O)c3ccc(=O)[nH]c3)ccc2C)cc1 | 7.37% (inactive) |  |
| O=C(/C=C/c1ccc2c(c1)OCO2)Nc1cccnc1 |  | 4.6 µM (active) |
| Cc1ccc(CCN=c2c([N+](=O)[O-])nn(-c3ccccc3)n2O)cc1 |  | 7.29 µM (active) |
| CCn1cc(-c2cc(C(=O)O)c3ccccc3n2)cn1 |  | 5.16 µM (active) |

— PubChem BioAssay AID588397 (National Center for Advancing Translational Sciences (NCATS), 2011)
